Only a selection was taken, and hits are over-represented in it overall.
a7 integrin act: activates integrin-mediated alleviation for muscular dystrophy. alpha7betagal myoblasts, beta-gal FDG fluorescence, 48 h. Potency, µM (series often up to 38.3 µM), for the others: top-dose activation, actives largely listed as activators. 0.064% of 350,000 active. AID 624291;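 further: 100% = response of the positive control SU9516; nearly all actives have a fitted effect of over 60% in size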
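Alpha7betagal+/- myoblasts (passage 13) were plated 16-24 hr, then exposed to compounds (1:260 dilution of DMSO stock) for 48 hours at 37C. After MPER lysis, β-galactosidase reporter activity was read as FDG fluorescence (ex 480/em 540) after 30 minutes.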
ClpP mod: qHTS Assay for Activators of ClpP | Potency, µM (doses to about 57.5 µM), for inactives: top-dose activity change, negative = active | 1.9% of 340,000 active | purified B. subtilis ClpP, FRET peptide cleavage, 20 min; active means well fitted falling curve with a large enough effect; inconclusive means small, poorly fitted or top-dose-only effect; inactive means no such curve, though single readings can be large or run the other way; further: the source files actives as falling curves though it sought activators and does not explain the sign; nearly all actives have a fitted effect of over 65% in size
Target sequence (P80244 whole entry, looked up): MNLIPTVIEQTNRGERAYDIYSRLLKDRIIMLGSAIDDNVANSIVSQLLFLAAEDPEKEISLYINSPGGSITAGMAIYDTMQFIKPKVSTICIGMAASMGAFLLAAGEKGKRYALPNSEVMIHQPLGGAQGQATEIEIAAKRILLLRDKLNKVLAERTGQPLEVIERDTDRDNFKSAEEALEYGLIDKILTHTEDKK
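ClpP 10 microg/mL final, pH 8 Tris/KCl buffer with BSA, glycerol, Tween-20; compound pinned in; FRET-FV substrate; RT 20 min; Ex320/Em430; ΔFRET vs ADEP 5.8 microM, DMSO, no enzyme.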
p53 reactivation: restores transcriptional activity of mutant p53; Potency, µM (top dose mostly 92.2 µM), for the others: at the highest dose activity change, positive = activation, hits mostly activators; AID 504706; H1299 p53-A138V BP100-luciferase reporter, luminescence, 24 h; 0.063% of 320,000 active; further: % of control where 0% means no effect; nearly all actives have a fitted effect of over 45% in size
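p53-null H1299 cells stably carrying temperature-sensitive p53-A138V and a BP100-luciferase reporter were pinned with compounds (4-point, 1:5 series) and held 24 hrs at 37 deg C. Luminescence was read 10 min after detection reagent.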
USP2a block: blocks human ubiquitin-specific protease USP2a | O75604 | USP2 core, Ub-CHOP2 coupled fluorogenic reporter, 485/531 | Potency, µM (series often up to 38.3 µM), for the others: at the highest dose activity change, negative = inhibition, usual class: inhibitors | 0.01% of 330,000 active | AID 463254;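 further: plate controls were DMSO wells for no effect and full inhibition by NEM control for full effect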
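Deubiquitinase activity read as fluorescence (485/531 nm) after Ub-CHOP2 cleavage activates the enterokinase reporter on its substrate; USP2 core 10nM, Ub-CHOP2 and substrate 25nM each, 30min compound preincubation then 60min RT; data normalized to NEM, curves fitted.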
Eya2 phos inh: blocks the phosphatase activity of human Eya2; O00167; recombinant Eya2, OMFP fluorescence dephosphorylation (OMFP is methylfluorescein phosphate); Potency, µM (highest dose often 76.9 µM), inactives show top-dose activity, negative = inhibition, actives largely listed as inhibitors; 0.006% of 330,000 active; AID 488837; further: on the % scale 0 is the no-effect control and ±100 the full control effect
Target sequence (O00167 whole entry, looked up): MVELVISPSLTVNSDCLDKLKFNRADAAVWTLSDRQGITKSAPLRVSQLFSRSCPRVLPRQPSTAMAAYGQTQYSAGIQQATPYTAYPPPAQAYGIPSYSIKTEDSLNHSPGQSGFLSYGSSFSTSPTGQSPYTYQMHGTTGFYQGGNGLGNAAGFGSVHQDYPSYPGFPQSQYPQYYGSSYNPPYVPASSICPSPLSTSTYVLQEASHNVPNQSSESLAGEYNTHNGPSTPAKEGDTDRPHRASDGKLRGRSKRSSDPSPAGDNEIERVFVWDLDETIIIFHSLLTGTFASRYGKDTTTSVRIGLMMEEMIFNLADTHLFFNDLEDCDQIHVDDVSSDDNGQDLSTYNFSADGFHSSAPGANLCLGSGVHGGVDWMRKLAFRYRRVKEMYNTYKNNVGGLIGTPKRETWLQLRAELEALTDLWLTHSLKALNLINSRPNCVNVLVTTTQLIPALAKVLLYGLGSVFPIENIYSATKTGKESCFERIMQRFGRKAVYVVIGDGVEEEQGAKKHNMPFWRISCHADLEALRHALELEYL
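Eya2 (0.2 uM) preincubated 10 min at ambient with compound, then OMFP substrate added at 50 uM; 10 min reaction in 50 mM HEPES pH 7.5, 50 mM NaCl, 5 uM MgCl2, 0.05% BSA, 1 mM DTT. Fluorescence read at Ex 485/Em 525 nm.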
MmCpn inh: inhibitors of Methanococcus maripaludis chaperonin TRiC (MmCpn); purified Mm-Cpn ATPase, ADP Transcreener TR-FRET; Potency, µM (highest dose often 76.9 µM), without a hit: at the highest dose activity, negative = inhibition, most hits filed as inhibitors; 0.031% of 330,000 active; further: on the % scale 0 is the no-effect control and ±100 the full control effect; nearly all actives have a fitted effect of over 80% in size
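Compound-treated chaperonin, 25 nM final, turns over 10 uM ATP at 37°C for 30 min following a 10 min preincubation; ADP generated competes with ADP-d2 for Eu-cryptate antibody, lowering FRET.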
Numbers without * were called inactive; ? = inconclusive; . = no result given; [ ] = dose if it differs, or a comment. Unless noted, the call rests on the fitted dose curve; in most records, active means well fitted curve in the direction sought with a large enough effect; inconclusive means small, poorly fitted or top-dose-only effect, or another doubt; inactive means no such curve, though single readings can be large; an effect the other way counts as inactive or inconclusive. Potency means the concentration at half of the fitted maximal effect.

SMILES	a7 integrin act	ClpP mod	p53 reactivation	USP2a block	Eya2 phos inh	MmCpn inh
CC(=O)N/C(=C/c1ccc2c(c1)OCO2)C(=O)NC(Cc1ccccc1)C(=O)O (centres undefined)	-9%	32µM*	.	.	.	.
C=CCn1cc(-c2cccc(Cl)c2)cc(C#N)c1=O	20%	28µM*	-5%	0%	6%	-10%
Cc1ccc2cccc(SCC(=O)NCc3ccco3)c2n1	18%	14µM*	-4%	2%	0%	-3%
COc1ccc(C(N)c2csc(Nc3ccc(C(=O)NCCCO)cn3)n2)cc1 (centres undefined)	.	28µM*	.	.	.	.
Cc1ccc(CN2CCN(C(=O)c3cccc4ccccc34)CC2)cc1	-2%	.	.	-2%	-7%	-3%
CC1(C)CC(=O)C2=C(C1)Nc1nc(SCCN3CCOCC3)[nH]c(=O)c1C2c1cccs1 (centres undefined)	0%	32µM*	-4%	3%	13%	-1%
CCCNC(=O)c1ccc2nc(-c3ccccc3)c(-c3ccccc3)nc2c1	-6%	28µM*	3%	1%	14%	0%
Cc1ccc(S(=O)(=O)N2CN(CC3CCCO3)c3nc4ccccc4nc32)c(C)c1 (centres undefined)	11µM*	4%	-3%	1%	-3%	-4%
COc1ccc(C(=O)Nc2cc3c(cc2N2CCCC2)n(C)c(=O)c(=O)n3C)cc1OC	.	32µM*	.	.	.	.
Cc1ccc2c(c1)[nH]c1c(=O)n(CCN3CCCCC3)cnc12	-16%	?	12%	0%	6%	1%
CCOC(=O)N1CCN(CCC(=O)Nc2cccc(F)c2)CC1	.	0%	.	.	.	.
O=C(N/N=C(\c1ccccc1)c1ccccn1)c1ccccc1Cl	-60%	8.9µM*	?	2%	-14%	0%
CC1(C)Cc2cccc(OCC(=O)OCC(=O)Nc3ccc(C(N)=O)cc3)c2O1	-9%	25µM*	-2%	3%	-8%	0%
Cc1ccccc1-n1nnnc1SCc1ncc(-c2ccccc2)o1	2%	32µM*	-14%	-1%	4%	-4%
COc1cccc(N2CCN(C(=O)c3ccc(=O)oc3)CC2C)c1 (centres undefined)	32%	28µM*	7%	0%	18%	-1%
CCOc1cc(C=C(C#N)C#N)ccc1Oc1ccc([N+](=O)[O-])cn1	-55%	-2%	-5%	-1%	2%	-8%
Cc1cccn2c(=O)c3cc(C(=O)NCCCN4CCCC4=O)n(C)c3nc12	18%	16µM*	8%	0%	12%	-2%
COC(=O)c1ccc2c(=O)n(CCCCCC(=O)NCCc3ccc(Cl)cc3)c(=O)[nH]c2c1	.	-3%	.	.	.	.
CCCCCCCCCCCCCCCC(C)C1=NCCN1 (centres undefined)	.	-7%	.	.	.	.
O=C1CSC(c2nn(-c3ccccc3)cc2-c2cc3ccccc3oc2=O)N1Cc1ccco1 (centres undefined)	0%	35µM*	-6%	-1%	-3%	?
COc1cc(NC(=O)CCC(=O)Nc2ccc3nc(N4CCOCC4)cc(C)c3c2)cc(OC)c1OC	-36%	25µM*	13%	1%	-2%	-15%
O=C(NCc1ccccc1Cl)c1ccc(CSCc2cccc(F)c2)o1	.	-2%	.	.	.	.
CN1C(=O)/C(=C2/C=Cc3ccccc3N2CCCS(=O)(=O)O)SC1=S	12%	22µM*	4%	-26%	?	-3%
c1ccc(-c2nc3ccccc3o2)nc1	6%	13µM*	28%	2%	7%	-3%
COc1ccc(OCc2ccc(-c3nc(C#N)c(N4CCN(c5cccc(Cl)c5)CC4)o3)o2)cc1	.	3.5µM*	.	.	.	.
SMILES	a7 integrin act	ClpP mod	p53 reactivation	USP2a block	Eya2 phos inh	MmCpn inh
COc1ccc(-c2cc(-c3ccccc3)nc(Cl)n2)cc1OC	10%	.	-8%	-5%	1%	-3%
CCNC(=O)c1c(NC(=O)c2nc(SC)ncc2Cl)sc2c1CCCC2	.	0%	.	.	.	.
Cc1c(C(=O)NCC2CCCO2)oc2ccc3c(c12)C(=O)CC(C)(C)O3 (centres undefined)	-13%	25µM*	?	1%	2%	0%
N#Cc1c(N)n(CCNC(=O)c2ccc(Cl)cc2)c2nc3ccccc3nc12	18%	3.2µM*	-1%	1%	-14%	0%
CCC(C)c1ccc2oc(-c3ccc(NC(=O)Cn4cnc5c(=O)n(C)c(=O)n(C)c54)cc3)nc2c1 (centres undefined)	-14%	11µM*	?	-1%	4%	-2%
COc1ccccc1CNC(=O)c1ccc(N2Cc3cccc(OC)c3Oc3ncccc32)s1	.	-26%	.	.	.	.
CCCSCCCNC(=O)CN1C(=O)CCn2nc(-c3cn(C)c4ccccc34)cc21	.	-7%	.	.	.	.
CCCCCC(C(=O)O)C(C)CC(=O)NC1CCCCC1 (centres undefined)	1%	13µM*	-14%	0%	-7%	-2%
CC1=C(C(=O)Nc2cc(Cl)ccc2C)C2(CCCCC2)OC1=O	.	2%	.	.	.	.
Cc1ccsc1C(=O)OCC(=O)NCc1ccco1	22%	3.2µM*	6%	0%	0%	0%
CN(C)c1ccc(C=O)c(F)c1	.	-4%	.	.	.	.
CCc1ccc2c(Cl)c(C(=O)N/N=C/c3c[nH]c4ccccc34)sc2c1	13%	25µM*	1%	4%	0%	0%
Cc1cccc(Nc2nc(NCCCN3CCOCC3)nc(N)c2[N+](=O)[O-])c1	0%	20µM*	-17%	-3%	1%	-18%
CCCC(=O)Nc1ccc(C(=O)NN2C(=O)c3ccccc3C2=O)cc1	20%	1%	-4%	3%	0%	1%
COc1cc(C)c2ccccc2n1	.	-16%	.	.	.	.
CC(=O)Nc1ccc(Nc2nc3c(S(=O)(=O)c4cc(C)ccc4C)nnn3c3ccsc23)cc1	.	-1%	.	.	.	.
COc1ccccc1-c1nnc(NC(=O)C(C)Sc2nncn2C)s1 (centres undefined)	-8%	-5%	1%	3%	-1%	0%
COc1ccc(-c2nc3ccccc3[nH]2)cc1	8%	25µM*	8%	2%	-25%	-1%
CC(C)CCN(CCC(C)C)C(=O)Cc1c(O)c2ccccc2[nH]c1=O	-22%	-12%	1%	3%	?	-2%
Cc1cc(C)nc(NC(=S)NC(=O)c2ccccc2F)n1	12%	.	.	.	.	.
O=C1NC(c2cccc(OCc3ccccc3)c2)Nc2ccccc21 (centres undefined)	-5%	32µM*	.	.	.	.

Screens as filed in PubChem BioAssay.
